SMILES strings stand for the structures. Activity calls are given as the source filed them. Rule for the calls: active = hit-call score of the fitted dose curve at least 0.9, where 1 is the maximum; inactive = score below 0.9.

Read-out in the assay: Thrombomodulin, THBD (gene 7056)
Kind of assay: BSK_LPS_Thrombomodulin: BioMAP Diversity Plus: LPS Assay for Thrombomodulin Biomarker Activity (AID 2284296). Conditions: primary human HUVEC with PBMC. The procedure: BSK_LPS is a cell-based, multiplexed-readout assay that uses umbilical vein endothelium and peripheral blood mononuclear cells, a human vascular primary cell co-culture, with measurements taken at 24 hours after chemical dosing in a 96-well plate.BSK_LPS_Thrombomodulin is an assay component measured in the BSK_LPS assay. It measures Thrombomodulin antibody related to regulation of gene expression using ELISA technology.Data from the assay component BSK_LPS_Thrombodulin was analyzed at the endpoint, BSK_LPS_Thrombomodulin, in the positive analysis fitting direction relative to DMSO as the negative control and baseline of activity. Using a type of binding reporter, gain or loss-of-signal activity can be used to understand protein changes. To generalize the intended target to other relatable targets, this assay endpoint is annotated to the 'gpcr' intended target family, where the subfamily is 'rhodopsin-like receptor'.
The levels of cell surface (or secreted, indicated by the prefix "s") biomarker endpoints were measured by ELISA. Overt cytotoxicity to cells in confluent adherent cultures (all systems other than the BT system) was assessed by measuring total protein levels using sulforhodamine B (SRB) staining in parallel cultures at the time of biomarker measurements, indicated as SRB endpoints. For proliferation assays for adherent cell types, individual cell types are cultured at sub-confluence and relative cell numbers quantified by SRB staining at time points optimized for each system (48 h: 3C and CASM3C systems; 72 h: BT and HDF3CGF systems; 96 h: SAg system). SRB was performed by staining cells with 0.1% SRB after fixation with 10% TCA and reading wells at 560 nm.Viability and proliferation of PBMC (T cells) was quantified by Alamar Blue reduction for the SAg and BT systems. For PBMC viability (referred to as PBMC Cytotoxicity within the assay endpoint names), cells were plated (75,000/well in a 96-well plate) and then chemical samples added for 1 h before addition of activators, SEB and TSST-1 (20 ng/mL final concentration each). Cells were incubated for 90 h. Then, Alamar Blue (20 uL/well) (Invitrogen, Cat DAL1100) was added for 6 h, and the plates were read with a fluorescence microplate reader at 546/580 nm (excitation/emission). For PBMC proliferation, cells were plated and activated as above but incubated for only 16 h prior to addition of Alamar Blue. Plates were read after 6 h.
For `CCC(=O)OCc1ccccc1`, the result was inactive. Take `NCCNCCN`: the result was inactive. For the compound `CC(=O)OCCC(C)CC(C)(C)C` (configuration not stated), the outcome was inactive. `Cc1cc(C2(c3cc(C)c(O)cc3C)OS(=O)(=O)c3ccccc32)c(C)cc1O`: the outcome was inactive. The result for `Nc1cc([N+](=O)[O-])ccc1O` reads “inactive”; that for `OC[C@H]1O[C@H](O[C@]2(CCl)O[C@H](CCl)[C@@H](O)[C@@H]2O)[C@H](O)[C@@H](O)[C@H]1Cl`, “inactive”. As to `C=CCOC(=O)CCC1CCCCC1`, the outcome was inactive. In the case of `C[C@H]1C[C@@H]2[C@H]([C@@H](O)C[C@@]3(C)[C@H]2CC[C@]3(O)C(=O)CO)[C@@]2(C)C=CC(=O)C=C12`, the result was inactive. Turning to `CC[Si](OC(C)=O)(OC(C)=O)OC(C)=O`, the outcome was inactive. With `COc1cc(C=O)ccc1OC(=O)C(C)C` the entry was “inactive”; with `OC1OC[C@@H](O)[C@H](O)[C@H]1O` (some centres not stated), “inactive”; with `CC(=O)[C@H]1CC[C@H]2[C@@H]3CC=C4C[C@@H](O)CC[C@]4(C)[C@H]3CC[C@]12C`, “inactive”.

For the origin of these results see PubChem BioAssay (EPA / NIEHS).
